The results in this text go back to PubChem BioAssay (NCI).

The panel holds about 79,000 compounds, 15% with a hit somewhere; the sample as a whole holds those more often. Values without a mark were called inactive. Activity calls are given as the source filed them. Rule as the data show it: active = growth inhibition above about 70%; inactive = the rest.

Assay [1] can be described thus: NCI Yeast Anticancer Drug Screen. Data for the rad50 strain (AID 155).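 Also: 0% = growth of vehicle-only cultures of the same strain.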 To be noted: S. cerevisiae rad50 strain growth inhibition, hits give high values. A digest of the protocol: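 Growth of the mutant yeast was measured after compound exposure and referenced to vehicle-treated cultures.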
Assay [2] in a line: NCI Yeast Anticancer Drug Screen. Data for the mec2-1 strain (AID 157). The settings on record: S. cerevisiae mec2-1 strain, hits give high values. The method, boiled down:
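mec2-1 yeast strain, carrying an alteration in DNA damage repair or cell cycle control, was exposed to compounds; growth inhibition was measured relative to vehicle-treated controls.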

Assay [3] can be described thus: NCI Yeast Anticancer Drug Screen. Data for the sgs1 mgt1 strain (AID 161).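 Also: 0% = growth of cultures given vehicle only.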 The settings on record: S. cerevisiae sgs1 mgt1 strain, hits give high values. A digest of the protocol:
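Yeast cells carrying a defined DNA-repair defect were exposed to test compounds. Growth inhibition was measured relative to vehicle-treated controls.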

A short description of assay [4]: NCI Yeast Anticancer Drug Screen. Data for the cln2 rad14 strain (AID 165).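 Also: 0% = growth equal to vehicle treated cultures.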 The settings on record: S. cerevisiae cln2 rad14 strain, hits give high values. A digest of the protocol: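 Yeast carrying cln2 and rad14 alterations (cell cycle control and DNA damage repair) were exposed to compounds. Growth inhibition was measured against vehicle-treated controls.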
Assay [5] is described as follows: NCI Yeast Anticancer Drug Screen. Data for the bub3 strain (AID 167). To be noted: S. cerevisiae bub3 mutant strain, hits give high values. A digest of the protocol: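 Whole-cell yeast assay. The mutant strain was incubated with compounds, and growth inhibition was determined by comparison with vehicle-treated cells.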
Assay [6] in a line: NCI Yeast Anticancer Drug Screen. Data for the mlh1 rad18 strain (AID 175). To be noted: S. cerevisiae mlh1 rad18 strain growth inhibition, hits give high values. A digest of the protocol:
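Growth inhibition of the yeast strain was measured after compound exposure and expressed relative to vehicle-treated controls. The strain carries defined defects in DNA damage repair.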

[7] abbreviates: at 5.0 µM (retest, dose inferred, filed as 0.5).
Where [8] appears, read: at 50.0 µM (retest, dose inferred, filed as 5.0).

Consider `Brc1cc2ccccc2c2ccccc12`, for which the growth inhibition is 11% in assay [1] (setting [7]); 91% (active) in assay [1] (setting [8]); 75.1% (active) in assay [1] (at 50.0 µM); -7% in assay [2] (setting [7]); 54% in assay [2] (setting [8]); 65.2% in assay [2] (at 50.0 µM). The growth inhibition in assay [3] (setting [7]) was 7%; in assay [3] (setting [8]) it was 89% (active); in assay [3] (at 50.0 µM), 59.8%; in assay [4] (setting [7]), 11%; in assay [4] (setting [8]) it was 28%; in assay [4] (at 50.0 µM), -16.1%. In addition, the growth inhibition is 23% in assay [5] (setting [7]); 81% (active) in assay [5] (setting [8]); 55.3% in assay [5] (at 50.0 µM); 41% in assay [6] (setting [7]); 91% (active) in assay [6] (setting [8]); 40.8% in assay [6] (at 50.0 µM).
`O=C1CCSC(=S)N1c1ccc(N=Nc2ccccc2)cc1`: the growth inhibition in assay [1] (setting [7]) is 57%; in assay [1] (setting [8]), 94% (active); in assay [1] (at 50.0 µM), 75.4% (active); in assay [2] (setting [7]), 9%; in assay [2] (setting [8]) it was 91% (active); in assay [2] (at 50.0 µM) it was 97.6% (active). The growth inhibition in assay [3] (setting [7]) is 20%; in assay [3] (setting [8]), 94% (active); in assay [3] (at 50.0 µM), 97.2% (active); in assay [4] (setting [7]) it was 11%; in assay [4] (setting [8]), 13%; in assay [4] (at 50.0 µM), 84% (active). Besides, the growth inhibition was 0% in assay [5] (setting [7]); 4% in assay [5] (setting [8]); 93.5% (active) in assay [5] (at 50.0 µM); 18% in assay [6] (setting [7]); 94% (active) in assay [6] (setting [8]); 94.5% (active) in assay [6] (at 50.0 µM).
As to `Clc1cc(Cl)c(NN=C(c2ccccc2)c2ccccc2)c(Cl)c1`, the growth inhibition was 37% in assay [1] (setting [7]); 97% (active) in assay [1] (setting [8]); 99.5% (active) in assay [1] (at 50.0 µM); 39% in assay [2] (setting [7]); 97% (active) in assay [2] (setting [8]); 99.2% (active) in assay [2] (at 50.0 µM). Besides, the growth inhibition was 57% in assay [3] (setting [7]); 98% (active) in assay [3] (setting [8]); 99.7% (active) in assay [3] (at 50.0 µM); 43% in assay [4] (setting [7]); 97% (active) in assay [4] (setting [8]); 99.4% (active) in assay [4] (at 50.0 µM). Further, the growth inhibition in assay [5] (setting [7]) is 87% (active); in assay [5] (setting [8]), 98% (active); in assay [5] (at 50.0 µM), 58.5%; in assay [6] (setting [7]), 72% (active); in assay [6] (setting [8]), 98% (active); in assay [6] (at 50.0 µM), 99.5% (active).
For the molecule `OC(Cc1ccccc1)(c1ccccc1)C(O)(Cc1ccccc1)c1ccccc1` (stereo not given), the growth inhibition is 30% in assay [1] (setting [7]); 79% (active) in assay [1] (setting [8]); 85.2% (active) in assay [1] (at 50.0 µM); 20% in assay [2] (setting [7]); 54% in assay [2] (setting [8]); 78.5% (active) in assay [2] (at 50.0 µM). In addition, the growth inhibition in assay [3] (setting [7]) was 0%; in assay [3] (setting [8]), 52%; in assay [3] (at 50.0 µM) it was 78.4% (active); in assay [4] (setting [7]) it was 13%; in assay [4] (setting [8]), 53%; in assay [4] (at 50.0 µM), 85.7% (active). In addition, the growth inhibition was 15% in assay [5] (setting [7]); 61% in assay [5] (setting [8]); 74.5% (active) in assay [5] (at 50.0 µM); 26% in assay [6] (setting [7]); 76% (active) in assay [6] (setting [8]); 87.2% (active) in assay [6] (at 50.0 µM).
For the molecule `CN(C)c1nc(=NCc2ccccc2)ss1`, the growth inhibition in assay [1] (setting [7]) was -7%; in assay [1] (setting [8]), 46%; in assay [1] (at 50.0 µM), 66.9%; in assay [2] (setting [7]) it was -5%; in assay [2] (setting [8]), 38%; in assay [2] (at 50.0 µM), 54.7%. The growth inhibition in assay [3] (setting [7]) was 19%; in assay [3] (setting [8]), 77% (active); in assay [3] (at 50.0 µM) it was 72.5% (active); in assay [4] (setting [7]), 8%; in assay [4] (setting [8]), 48%; in assay [4] (at 50.0 µM), 36.6%. Moreover, the growth inhibition in assay [5] (setting [7]) was 0%; in assay [5] (setting [8]), 76% (active); in assay [5] (at 50.0 µM), 59%; in assay [6] (setting [7]), 5%; in assay [6] (setting [8]), 82% (active); in assay [6] (at 50.0 µM), 50.1%.
For `O=C(O)CCSSCCCCCS(=O)O`, the growth inhibition in assay [1] (setting [7]) was -5%; in assay [1] (setting [8]), -4%; in assay [1] (at 50.0 µM) it was 54.9%; in assay [2] (setting [7]) it was 4%; in assay [2] (setting [8]), 10%; in assay [2] (at 50.0 µM), -1.9%. Moreover, the growth inhibition in assay [3] (setting [7]) was -1%; in assay [3] (setting [8]), 0%; in assay [3] (at 50.0 µM), 7.95%; in assay [4] (setting [7]), -10%; in assay [4] (setting [8]), -22%; in assay [4] (at 50.0 µM) it was 1%. The growth inhibition in assay [5] (setting [7]) is -3%; in assay [5] (setting [8]), 9%; in assay [5] (at 50.0 µM), 13%; in assay [6] (setting [7]), 0%; in assay [6] (setting [8]), 9%; in assay [6] (at 50.0 µM) it was 13%.
Regarding `CC1=C(C(=O)Nc2cccc(Cl)c2)C(c2ccccc2O)C(C(=O)Nc2cccc(Cl)c2)=C(C)N1`, the growth inhibition in assay [1] (setting [7]) is 25%; in assay [1] (setting [8]) it was 25%; in assay [1] (at 50.0 µM) it was 55.6%; in assay [2] (setting [7]), 14%; in assay [2] (setting [8]) it was 14%; in assay [2] (at 50.0 µM), 65%. Further, the growth inhibition was 9% in assay [3] (setting [7]); 9% in assay [3] (setting [8]); 56.5% in assay [3] (at 50.0 µM); 10% in assay [4] (setting [7]); 10% in assay [4] (setting [8]); 59.2% in assay [4] (at 50.0 µM). Also, the growth inhibition in assay [5] (setting [7]) is 12%; in assay [5] (setting [8]), 12%; in assay [5] (at 50.0 µM) it was 57.9%; in assay [6] (setting [7]), 25%; in assay [6] (setting [8]) it was 25%; in assay [6] (at 50.0 µM), 32.3%.
For `C=C1C(=O)OC2CC1C(O)C/C(C)=C/CC/C(C)=C/C(O)CC2C` (stereo not given), the growth inhibition in assay [1] (setting [7]) was 18%; in assay [1] (setting [8]), 70% (active); in assay [1] (at 50.0 µM), -4.95%; in assay [2] (setting [7]), 19%; in assay [2] (setting [8]), 84% (active); in assay [2] (at 50.0 µM) it was -20.6%. Also, the growth inhibition was 15% in assay [3] (setting [7]); 54% in assay [3] (setting [8]); 9.6% in assay [3] (at 50.0 µM); 11% in assay [4] (setting [7]); 46% in assay [4] (setting [8]); -5% in assay [4] (at 50.0 µM). For the same molecule, the growth inhibition in assay [5] (setting [7]) was 26%; in assay [5] (setting [8]) it was 84% (active); in assay [5] (at 50.0 µM), -7.7%; in assay [6] (setting [7]), 48%; in assay [6] (setting [8]), 95% (active); in assay [6] (at 50.0 µM) it was 83.5% (active).
Regarding `O=c1c(NO)c([N+](=O)[O-])cnn1-c1ccccc1`, the growth inhibition in assay [1] (setting [7]) is 25%; in assay [1] (setting [8]), 51%; in assay [1] (at 50.0 µM), 14.5%; in assay [2] (setting [7]), 8%; in assay [2] (setting [8]), 18%; in assay [2] (at 50.0 µM), 2.4%. The growth inhibition in assay [3] (setting [7]) is -7%; in assay [3] (setting [8]) it was -2%; in assay [3] (at 50.0 µM), 29.4%; in assay [4] (setting [7]), 13%; in assay [4] (setting [8]) it was 31%; in assay [4] (at 50.0 µM), 34.4%. For the same molecule, the growth inhibition in assay [5] (setting [7]) was -2%; in assay [5] (setting [8]), 28%; in assay [5] (at 50.0 µM) it was -3.6%; in assay [6] (setting [7]), -23%; in assay [6] (setting [8]) it was -5%; in assay [6] (at 50.0 µM) it was -0.5%.
Regarding `Brc1ccc(C2SCc3nc4ccccc4n32)cc1` (stereo not given), the growth inhibition in assay [1] (setting [7]) was 2%; in assay [1] (setting [8]) it was 89% (active); in assay [1] (at 50.0 µM), 74.5% (active); in assay [2] (setting [7]), 7%; in assay [2] (setting [8]), 51%; in assay [2] (at 50.0 µM) it was 24.8%. Also, the growth inhibition is 12% in assay [3] (setting [7]); 57% in assay [3] (setting [8]); 96.1% (active) in assay [3] (at 50.0 µM); -10% in assay [4] (setting [7]); 37% in assay [4] (setting [8]); 56.6% in assay [4] (at 50.0 µM). In addition, the growth inhibition was -2% in assay [5] (setting [7]); 88% (active) in assay [5] (setting [8]); 92.3% (active) in assay [5] (at 50.0 µM); -2% in assay [6] (setting [7]); 54% in assay [6] (setting [8]); 78.7% (active) in assay [6] (at 50.0 µM).
